Out of some 23,000 compounds screened, about 30 (0.1%) showed an effect of 50% or more. Many of the other results were omitted from the sample, so strong results are more common in it than they were. Results with a measured potency or affinity are listed apart.

For orientation: Inhibition means the share of the control response that was lost under treatment. Read a high Inhibition as strong suppression.

The test relates to Pseudomonas aeruginosa. The conditions noted are these: Concentration 20 uM; ASSAY_TEST Inhibition of Bacterial Growth; detection method Absorption (OD600); MEDIA CAMHB; plate type 384well; NBS; CORNING #3640; time 18 hr.
The compound `Cc1ncc2n1-c1ccc(Cl)cc1C(c1ccccc1F)=NC2.Cl` [MIDAZOLAM HYDROCHLORIDE] registered an Inhibition of 11.86%.
For the compound `Cc1nnc2n1-c1ccc(Cl)cc1C(c1ccccc1)=NC2` [ALPRAZOLAM], the Inhibition is on record as 52.22%.
The compound `Cn1c(=O)c2nc[nH]c2n(C)c1=O.O` [THEOPHYLLINE] displayed an Inhibition of 16.98%.
`CN1C(=O)CN=C(c2ccccc2)c2cc(Cl)ccc21` [DIAZEPAM] gave an Inhibition of 6.74%.

The values above are taken from ChEMBL document CHEMBL4513141, “CO-ADD screening of NIH (USA) - Clinical Collection” (2021).
